# TDP1 cell CPT – qHTS for Inhibitors of human tyrosyl-DNA phosphodiesterase 1 (TDP1): qHTS in cells in presence of CPT. AID 686979, 2013. Potency, µM (doses to about 46.2 µM), for inactives: top-dose activity change, negative = growth inhibition, actives largely listed as inhibitors. chicken DT40 Tdp1-/-;hTDP1 cells + 20 nM CPT, ATP luminescence, 48 h. 420,000 tested, 12% active; further: potency means the concentration at half of the fitted maximal effect; nearly all actives have a fitted effect of over 55% in size
#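 Chicken DT40 Tdp1-/- cells stably complemented with human TDP1 were seeded at 400 cells/well in medium containing 20 nM camptothecin, exposed to pin-transferred compounds, and grown at 37 °C for at least 48 hr. Viability was read as ATP luminescence.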
# IL1B secr inh – qHTS for Inhibitors of Inflammasome Signaling: IL-1-beta AlphaLISA Primary Screen; 360,000 tested, 4.7% active; THP-1 LPS/ATP IL-1B secretion, AlphaLISA, 16 h; stronger effect = lower value; activity change, % at 57.5 µM; AID 743279, 2014; in the data active means activity change below about -50%; inconclusive means mostly about -30% to -49%
#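 THP-1 cells pretreated 1 hr with compounds (up to 57.5 uM final), then stimulated with LPS (250 ng/mL final) plus ATP (1.25 mM final); secreted IL-1B measured by AlphaLISA after 16 hr, decreased signal indicating inhibition.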
# HT1080 IDH1KD tx – qHTS for induction of synthetic lethality in tumor cells producing 2HG: qHTS for the HT-1080-IDH1KD cell line. HT-1080 IDH1 knockdown viability, ATP luminescence, 48 h. Potency, µM (titrated, usually from 46.1 µM), for inactives: at the highest dose activity, negative = toxicity, usual class: cytotoxic. 360,000 tested, 2% active. AID 686971, 2013;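 further: potency means the concentration at half of the fitted maximal effect; 0% = DMSO wells and -100% = cell-free medium wells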
#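 Luminescent ATP read-out (CellTiter-Glo, 10 min at room temperature) after 48 h compound exposure at 37 °C gave viability of IDH1-knockdown HT-1080 cells. Activity was normalised to DMSO and cell-free wells, then fitted as concentration-response curves.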
# HT1080NT lethal – qHTS for induction of synthetic lethality in tumor cells producing 2HG: qHTS for the HT-1080-NT fibrosarcoma cell line; HT-1080-NT fibrosarcoma viability, CellTiter-Glo ATP luminescence, 48 h; Potency, µM (series often up to 46.1 µM), inactives show at the top dose activity, negative = less viability, hits mostly cytotoxic; 360,000 tested, 1.6% active; AID 686970, 2013;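 further: NT is the 2HG producing partner of a matched IDH1 knockdown line; potency means the concentration at half of the fitted maximal effect; 0% = DMSO-treated cells and -100% = media-only wells without cells; nearly all actives have a fitted effect of over 55% in size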
#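 Luminescent CellTiter-Glo readout after 48 hours of compound exposure at 37 degrees C defined viability of HT-1080-NT cells. Activity was normalized to DMSO wells and cell-free media wells; concentration-response curves were fitted and assigned curve classes.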
# DT40 TDP1 no CPT – qHTS for Inhibitors of human tyrosyl-DNA phosphodiesterase 1 (TDP1): qHTS in cells in absence of CPT; 420,000 tested, 15% active; Potency, µM (series often up to 46.2 µM), for the others: at the highest dose activity change, negative = growth inhibition, actives largely listed as inhibitors; DT40 Tdp1-/- hTDP1 cells, no CPT, ATP luminescence, 48 h; further: potency means the concentration at half of the fitted maximal effect; nearly all actives have a fitted effect of over 55% in size
#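 Readout: luminescence from CellTiter-Glo after 30 min in the dark at RT. Cells: DT40 Tdp1-/- with stable hTDP1, 400/well. Exposure: compounds alone, ≥48 hr, 37 °C.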
# Starred values were filed as active, the others as inactive; ? = inconclusive; · = not tested or not shown; [ ] = remark or other dose. An excerpt weighted towards active compounds, which were near 19% of everything screened. Unless noted, the call rests on the fitted dose curve; in most records, active means well fitted curve in the direction sought with a large enough effect; inconclusive means small, poorly fitted or top-dose-only effect, or another doubt; inactive means no such curve, though single readings can be large; an effect the other way counts as inactive or inconclusive. Unless noted, on the % scale 0 is the no-effect control and ±100 the full control effect.
SMILES,TDP1 cell CPT,IL1B secr inh,HT1080 IDH1KD tx,HT1080NT lethal,DT40 TDP1 no CPT
O=C(c1cc(-c2ccccc2)on1)N1CCOc2ccc(CN3CCOCC3)cc2C1,14%[9.04 µM],·,·,·,?
COc1cc(/C=N/NC(=O)CCn2c3ccccc3c3ccccc32)ccc1O,?,?,?,?,23µM*
Cc1cc(C)nc(N/N=C/c2ccc(N3CCOCC3)cc2)n1,?,-18,2%,9%,-16%
CCOC(=O)C1=C[C@@H](CC)N(S(=O)(=O)c2ccccc2)[C@H]1c1ccccc1,?,1,0%,-1%,18µM*
Cc1cc(C)cc(-n2c(SCC(=O)Nc3cccc(F)c3)nc3c([nH]c4ccccc43)c2=O)c1,-28%,·,·,·,?
COc1ccc(C(=O)N2CCC3(CCCN(C(=O)Nc4cccc(F)c4)C3)CC2)cc1,10%,·,·,·,-16%
Cc1cc(C)c(-c2n[nH]c3c2C(c2ccccc2F)N(Cc2ccco2)C3=O)c(O)c1 (configuration not stated),21µM*,·,·,·,21µM*
Cc1ccc(C)c(-n2cc(-c3ccccc3)nc2SCC(=O)Nc2ccccc2)c1,?,·,·,·,18µM*
c1ccc2oc(-c3[nH]ncc3CN(Cc3ccncc3)CC3CCCO3)cc2c1 (configuration not stated),?,-1,1%,8%,26µM*
COc1ccc(CNc2ncnc3ccc(-c4ccccc4C#N)cc23)c(OC)c1,?,·,·,·,-9%
COC(=O)c1cc(Br)c(=O)n(-c2cccc(F)c2)c1,-1%,5,17%,1%,-2%
CC(C)CCNC(=O)CN1C(=O)c2cccnc2Oc2ccccc21,-4%,·,·,·,-18%
CC(=O)Oc1ccc2oc(=O)c3c(c2c1)CCCN3C(=O)CN1CCOCC1,-13%,10,4%,-2%,-2%
CC(OC(=O)[C@@H](NC(=O)OCc1ccccc1)C(C)C)C(=O)Nc1ccc(N2CCOCC2)cc1 (some centres not stated),21µM*,0,-1%,-2%,?
CCOC(=O)N1CCC(NC(=O)c2cnn(-c3cccc(F)c3)c2-n2cccc2)CC1,?,·,·,·,18µM*
CC(C)(C)NC(=O)C(c1ccc(Cl)cc1)N(Cc1ccco1)C(=O)CCl (configuration not stated),4.6µM*,?,2%,0%,2.9µM*
COC(=O)c1ccc([C@H]2Nc3ccc(S(=O)(=O)Nc4cccc(C)c4)cc3[C@H]3C=CC[C@H]32)cc1,1.8µM*,·,·,·,1.2µM*
O=C(NCCN1CCOCC1)C(=O)NCC1OCCCN1S(=O)(=O)c1cc(F)ccc1F (configuration not stated),-14%,-11,14%,5%,21%
Cc1ccc(-c2nn(C)c(=O)c3ccccc23)cc1S(=O)(=O)N1CCOCC1,11µM*,19,-1%,2%,?
Cc1ccc(OCC(=O)Nc2cccc(-c3nnc(-c4ccccc4)o3)c2)cc1,16µM*,-4,18%,0%,16µM*
CC1CCCCN1CCNC(=O)c1cc2c(=O)n(C)c3ccccc3c2n1C (configuration not stated),?,-55*,-12%,-11%,?
Cc1cccc(C(=O)NNC2=C(C(=O)C(F)(F)F)CCC2)c1O,6.5µM*,97,21µM*,21µM*,13µM*
COc1cc(OC)c(C(=O)Nc2cccc3ccccc23)cc1OC,?,-5,10%,-2%,?
NCCCC[C@@H]1NC(=O)c2cc([N+](=O)[O-])cc(I)c2SC[C@@H](C(N)=O)NC(=O)[C@H](Cc2ccc(O)cc2)NC1=O,-11%,16,-1%,6%,-9%
Fc1ccccc1N1CC(c2ccccc2)C(c2cccs2)=N1 (configuration not stated),-5%,22,?,-17%,?
SMILES,TDP1 cell CPT,IL1B secr inh,HT1080 IDH1KD tx,HT1080NT lethal,DT40 TDP1 no CPT
COc1ccc(NC(=O)Cn2ncc(Cl)c(Cl)c2=O)cc1S(=O)(=O)N1CCOCC1,12µM*,-54*,21µM*,-21%,10µM*
CC(=O)Nc1ccc(S(=O)(=O)NCCC(=O)NNC(=O)c2ccccc2O)cc1,28%,2,15%,5%,-8%
O=C(CN(C(=O)CCC(=O)Nc1nccs1)c1cccc(C(F)(F)F)c1)NCC1CCCO1 (configuration not stated),11%,-4,7%,-1%,?
CCN(CC)C(=O)c1sc(NC(=O)c2cc(-c3ccc(C)s3)nc3ccccc23)c(C(=O)OC)c1C,?,-3,3%,6%,23µM*
CC(O)c1cccc(N=Cc2ccc3ccccc3c2O)c1 (configuration not stated),-4%,26,-19%,-9%,-27%
OCCN1CCN(c2ncnc3c2c(-c2ccccc2)cn3-c2ccc(Br)cc2)CC1,?,-83*,23µM*,16µM*,?
COc1ccc(NC(=O)C(=O)NCC2(c3ccc(OC)c(OC)c3)CCCC2)cc1,-28%,·,·,·,?
COc1ccc(C(=O)CSc2nc(C)cc(C)c2C(=O)Nc2ccccc2C)cc1,?,·,·,·,15µM*
O=C(CCCn1c(=S)[nH]c2cc3c(cc2c1=O)OCO3)NCc1ccccc1Cl,-3%,15,1%,5%,18%
CN(C)S(=O)(=O)c1cccc(C(=O)N(Cc2ccc(F)cc2)Cc2ccco2)c1,?,-10,-9%,-11%,?
S=C(Nc1ccccc1Cl)N(Cc1ccccc1)Cc1cccnc1,14%,-25,-4%,1%,16µM*
CCS(=O)(=O)c1ccc2oc(SCC(=O)Nc3ccc(OC)cc3OC)nc2c1,-10%,0,-2%,2%,-30%
COc1ccc(-c2csc(NC(=O)c3ccc(C(C)(C)C)cc3)c2C(=O)O)cc1,3.7µM*,-26,?,?,3.3µM*
CCC(C(=O)N1CCN(c2cc(Cl)ccc2C)CC1)n1nc(C)c2sc3ccccc3c2c1=O (configuration not stated),-3%,·,·,·,-17%
CCc1ccccc1N1C(=O)CN(Cc2cc(OC)c(OC)c(OC)c2)C1=S,?,-9,0%,-9%,21µM*
O=C(Cc1ccc(Cl)cc1)Nc1ncc([N+](=O)[O-])s1,3%,33,?,?,-29%
C[C@@H]1CN([C@H](C)CO)C(=O)CCCn2cc(nn2)CO[C@H]1CN(C)C(=O)c1ccccc1,1%,-3,25%,13%,13%
